PAX8 inh HTS – inhibitors of PAX8-driven TPO luciferase reporter, primary screen, RMG-I cells, single concentration | SteadyGlo, 24 h | 1.2% of 360,000 active | inhibition, % at 12.6 µM;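 active means mean replicate inhibition at least 60% with every replicate also reaching 60%; inconclusive means only one of the two criteria is met; inactive means mean below 60% and not all replicates reaching 60%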;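 further: luciferase light reporting Pax8 driven TPO promoter activity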
LGR2 inh – inhibitors of bursicon-induced LGR2 CRE-luciferase signal, primary screen, cell-based, HEK293, CRE-luciferase reporter, bursicon stimulation. Drosophila bursicon receptor LGR2 (rickets). bursicon-stimulated, 4 h. 0.35% of 380,000 active. AID 720647, 2013. inhibition, % at 9.99 µM;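 active means drop in luminescence signal, shown as inhibition above about 50% in the replicate tests, limit read from the data, passing the limit was not always enough; inconclusive means probably only some replicates passing the limit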;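 further: agonist challenge used bursicon conditioned medium at about half maximal strength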
EWS-Fli inh – EWS/Fli-driven NR0B1 reporter inhibitors, primary screen, A673 cells, NR0B1 luciferase, luminescence, MLPCN library | viability-normalised | inhibition, % at 12.6 µM | 0.67% of 350,000 active | AID 651661, 2012;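 active means mean inhibition of at least 50% after viability correction, with every replicate also passing that limit; inconclusive means mean reaches 50% but only one of two replicates passes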;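 further: firefly luciferase signal divided by Alamar Blue viability fluorescence both relative to DMSO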
Shn3 inh set2 – reduction of Shn3 3'UTR firefly luciferase signal, primary screen, Schnurri-3 inhibitor project, cell-based, Clone20 osteoblasts, set 2. inhibition, % at 12.5 µM. 0.52% of 360,000 active. Clone20 osteoblast Shn3 3'UTR firefly luciferase, 24 h;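 active means mean inhibition of at least 75% with every replicate also reaching 75%; inconclusive means mean inhibition at least 75% but some replicate below; inactive means mean inhibition below 75%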
MITF TRPM1 inh – inhibitors of MITF-dependent TRPM1 promoter reporter, primary screen, cell-based, SK-MEL-5, single point, luciferase; inhibition, % at 12.5 µM; SK-MEL-5 TRPM1 promoter luciferase, 24 h; 0.83% of 330,000 active; AID 488899, 2010;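 active means mean inhibition across replicates of 60% or more, whatever share of single replicates reaches that level; inconclusive means some that reach 60%, reason not given; inactive means mean inhibition across replicates below 60%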
LMP1 NFkB inh – EBV LMP1-driven NF-kappaB luciferase reporter inhibitors, primary screen, cell-based, luminescence, single point; LMP1-induced NF-kappaB luciferase reporter cells; inhibition, % at 12.5 µM; 0.69% of 350,000 active; in the data active means inhibition above about 41%; inconclusive means no clear call, values can overlap the other calls
A number is an active result; 0 = inactive; ? = inconclusive; - = no result given; ! = not active in a repeat. An excerpt weighted towards active compounds, which were near 2.2% of everything screened.

SMILES	PAX8 inh HTS	LGR2 inh	EWS-Fli inh	Shn3 inh set2	MITF TRPM1 inh	LMP1 NFkB inh
Cc1cc(C(=O)Nc2cccc3c2O[C@@H](CN(C)Cc2ccccc2)[C@@H](C)CN([C@H](C)CO)C3=O)n(C)n1	0	0	0	-	-	-
O=C(c1ccccn1)N1CC(=O)N2[C@@H](CO)[C@@H](c3ccc(C#CCc4ccccc4)cc3)[C@@H]2C1	-	0	-	-	-	-
O=[N+]([O-])/C=C\c1ccc(N2CCOCC2)cc1	0	?	0	0	74	?
C[C@@H]1CCCCO[C@@H](CN(C)Cc2ccc(C(F)(F)F)cc2)[C@@H](C)CN([C@@H](C)CO)C(=O)c2cc(NC(=O)CCC(F)(F)F)ccc2O1	72	0	0	-	-	-
Nc1ncnc2c1nc(-c1ccccc1)n2C1OC(CO)C(O)C1O (configuration not stated)	0	0	0	0	-	-
C[C@@H]1CCCCO[C@H](CN(C)C(=O)CCC(F)(F)F)[C@H](C)CN([C@@H](C)CO)C(=O)c2cc(NC(=O)Nc3ccc4c(c3)OCO4)ccc2O1	68	0	0	-	-	-
CC(C)Cc1nnc(NC(=O)c2ccc(N3CCCC3=O)cc2)s1	0	0	0	0	0	0
O=C(O)c1cc2cc(F)ccc2[nH]1	0	0	0	0	0	85
N#Cc1ncn(C2OC(CO)C(O)C2O)c1N (configuration not stated)	0	0	0	0	-	0
CC1(C)CC(NS(=O)(=O)c2ccc(F)cc2)CC(C)(C)N1	0	0	0	0	0	43
O=C(CCN1CCCCC1)NCC[C@@H]1CC[C@@H](NC(=O)c2ccc(F)cc2)[C@@H](CO)O1	0	0	0	-	-	-
O=C(NC1CCCC1)[C@H]1[C@H](CO)[C@H]2Cn3c(ccc(-c4ccncc4)c3=O)[C@H]2N1CCc1ccccc1	0	0	0	-	-	-
Cc1oc(-c2cccc(Cl)c2)nc1CN1CCC(C(=O)NCCCN2CC(C)CC(C)C2)CC1 (configuration not stated)	-	-	-	0	96	0
C[C@@H]1CN([C@H](C)CO)C(=O)c2cc(NC(=O)C3CCCCC3)ccc2O[C@@H](C)CCCCO[C@@H]1CN(C)C(=O)c1ccncc1	0	0	0	-	-	-
C[C@H](NC(=O)[C@@H]1[C@@H](CO)[C@@H]2Cn3c(cccc3=O)[C@H]1N2Cc1ccccc1)c1ccccc1	-	0	0	-	-	-
O=C(Nc1ccc(N2CCN(C(=O)c3ccccc3)CC2)cc1)c1ccc(Br)o1	-	-	-	0	0	0
C[C@@H]1CCCCO[C@H](CN(C)S(=O)(=O)c2ccc(Cl)cc2)[C@H](C)CN([C@@H](C)CO)C(=O)c2cc(NC(=O)Nc3ccc(F)cc3)ccc2O1	70	0	0	-	-	-
O=C(Nc1ccc2c(c1)OCCO2)c1coc2ccccc2c1=O	0	0	-	0	72.6	0
C[C@@H]1CN([C@H](C)CO)C(=O)c2cc(NS(=O)(=O)c3ccc(Cl)cc3)ccc2O[C@@H](C)CCCCO[C@H]1CN(C)C(=O)Nc1ccc(C(F)(F)F)cc1	102	0	0	-	-	-
COCC(=O)Nc1ccc2c(c1)OC[C@@H](C)N(CCc1ccccc1)C[C@@H](C)[C@H](OC)CN(C)C2=O	0	0	0	-	-	-
C[C@@H]1CN([C@H](C)CO)C(=O)c2cc(NC(=O)CCCCCC(=O)Nc3ccccc3N)ccc2O[C@@H]1CN(C)Cc1ccc(Oc2ccccc2)cc1	71	0	-	-	-	-
C=CCN(c1ccc(C(=O)Nc2ccc3c(c2)n(C)c(=O)n3C)cc1)S(C)(=O)=O	0	0	0	0	0	80
O=C(/C=C/c1ccc2ccccc2n1)N1CCN(S(=O)(=O)c2ccc(F)cc2)CC1	68	0	0	0	0	0
Cc1oc(-c2cccc(Cl)c2)nc1CN1CCC(C(=O)NCCCN2CCCC2=O)CC1	0	0	0	0	0	0
COc1ccc(S(=O)(=O)Nc2ccc3c(c2)C(=O)N([C@H](C)CO)C[C@@H](C)[C@@H](CN(C)Cc2ccc(C(F)(F)F)cc2)OCCCC[C@H](C)O3)cc1	105	0	0	-	-	-
SMILES	PAX8 inh HTS	LGR2 inh	EWS-Fli inh	Shn3 inh set2	MITF TRPM1 inh	LMP1 NFkB inh
CCCN(C)C[C@@H]1OCCCC[C@@H](C)Oc2ccc(NS(=O)(=O)c3ccc(C)cc3)cc2C(=O)N([C@H](C)CO)C[C@@H]1C	0	0	-	-	-	-
CCCC(=O)NC(c1ccc(Cl)cc1)c1ccc2cccnc2c1O (configuration not stated)	85.3	0	0	0	74.7	?
CC(C)CCNc1nc(N)c([N+](=O)[O-])c(N2CCCCCC2)n1	0	0	0	87	0	0
CNC[C@@H]1Oc2ccc(NC(=O)NC(C)C)cc2CC(=O)N([C@@H](C)CO)C[C@@H]1C	92	0	0	-	-	-
C[C@@H]1CN([C@@H](C)CO)C(=O)c2cc(NC(=O)CCCN(C)C)ccc2O[C@@H]1CN(C)Cc1ccc(C(=O)O)cc1	0	0	-	-	-	-
CC(C)c1ccc(NC(=O)Nc2nc(C(N)CCc3ccccc3)cs2)cc1 (configuration not stated)	0	0	0	97	-	-
CO[C@H]1CN(C)C(=O)c2ccc(NC(=O)C3CC3)cc2OC[C@@H](C)N(C)C[C@@H]1C	0	0	0	-	-	-
Cc1ccc(C)c(S(=O)(=O)N2CCN(Cc3ccc(O)c4ncccc34)CC2)c1	73	0	0	91	74	0
CN(C)C(=O)c1cccc(-c2ccc([C@@H]3[C@@H](CO)N4CCCCN(C(=O)C5CCCC5)C[C@@H]34)cc2)c1	0	-	0	-	-	-
CCNC(=O)[C@H]1[C@H](CO)[C@H]2Cn3c(ccc(-c4cccc(F)c4)c3=O)[C@@H]1N2C(C)=O	-	0	0	-	-	-
CCOC(=O)C1=CN(Cc2cccc(F)c2)S(=O)(=O)N(CC)C1c1ccccc1 (configuration not stated)	86	0	0	0	0	0
Cc1ccc(S(=O)(=O)N2C[C@H](O)COC[C@H]3O[C@@H](CC(=O)NCc4ccc(Cl)c(Cl)c4)CC[C@@H]32)cc1	75	0	0	-	-	-
CC(C)CC#Cc1cnc2c(c1)C(=O)N([C@@H](C)CO)C[C@@H](C)[C@@H](CN(C)Cc1ccc3c(c1)OCO3)O2	-	0	0	-	-	-
COc1ccc(NC(=O)Nc2ccc3c(c2)C(=O)N([C@@H](C)CO)C[C@@H](C)[C@H](CN(C)C(=O)CCCN(C)C)OCCCC[C@@H](C)O3)cc1	-	0	0	-	-	-
N#Cc1c(NC(=O)c2ccc([N+](=O)[O-])o2)sc2c1CCC2	0	0	0	0	0	0
COc1ccc(/C=N/NC(=O)c2[nH]c3ccc(Br)cc3c2-c2ccccc2)c(C(=O)O)c1OC	0	0	0	0	0	0
COc1ccc(-c2nc(-c3cccs3)no2)cc1	0	81	82	0	0	48
Cc1cc(C(=O)Nc2cccc3c2O[C@H](CN(C)Cc2ccc(Oc4ccccc4)cc2)[C@@H](C)CN([C@H](C)CO)C3=O)n(C)n1	76	0	0	-	-	-
CCOc1ccc(-c2cnc3ccccc3n2)cc1	0	90	77	0	0	?
COCCN(C(=O)COC(=O)Cc1coc2cc(C)ccc12)c1c(N)n(Cc2ccccc2)c(=O)[nH]c1=O	0	0	0	0	0	0
CC1CCCC(C)N1CC(O)COCc1ccccc1 (configuration not stated)	0	0	0	0	0	0
